Compounds with a hit are over-represented: about 5.8% of the library has one in this group of screens.
PINK1 expr mod: modulators of PINK1 expression; Potency, µM (doses to about 76.6 µM), inactives show at the top dose activation (PINK1 increase), hits mostly activators; 410,000 tested, 0.2% active; PINK1 immunofluorescence, high-content cytometry, 24 h; active = well fitted activation curve with a large enough effect; inconclusive = small, poorly fitted or top-dose-only effect; cell line not stated here; note: % of control where 0% means no effect; nearly all actives have a fitted effect of over 65% in size
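Cells are seeded, rested 12 hours, then given compound at five concentrations or DMSO for 24 hours. After fixation, blocking and antibody staining, PINK1 amount and mitochondrial localization are scored; CCCP serves as control.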
ALOX12 inh: blocks human arachidonate 12S-lipoxygenase | P18054 | purified 12hLO, xylenol orange hydroperoxide absorbance | Potency, µM (titrated, usually from 108 µM), for the others: top-dose activity change, negative = inhibition, actives largely listed as inhibitors | 580,000 tested, 1.1% active | AID 1671190; note: % is set by controls: 0 for no effect and ±100 for the full control effect
Target sequence (P18054 whole entry, looked up): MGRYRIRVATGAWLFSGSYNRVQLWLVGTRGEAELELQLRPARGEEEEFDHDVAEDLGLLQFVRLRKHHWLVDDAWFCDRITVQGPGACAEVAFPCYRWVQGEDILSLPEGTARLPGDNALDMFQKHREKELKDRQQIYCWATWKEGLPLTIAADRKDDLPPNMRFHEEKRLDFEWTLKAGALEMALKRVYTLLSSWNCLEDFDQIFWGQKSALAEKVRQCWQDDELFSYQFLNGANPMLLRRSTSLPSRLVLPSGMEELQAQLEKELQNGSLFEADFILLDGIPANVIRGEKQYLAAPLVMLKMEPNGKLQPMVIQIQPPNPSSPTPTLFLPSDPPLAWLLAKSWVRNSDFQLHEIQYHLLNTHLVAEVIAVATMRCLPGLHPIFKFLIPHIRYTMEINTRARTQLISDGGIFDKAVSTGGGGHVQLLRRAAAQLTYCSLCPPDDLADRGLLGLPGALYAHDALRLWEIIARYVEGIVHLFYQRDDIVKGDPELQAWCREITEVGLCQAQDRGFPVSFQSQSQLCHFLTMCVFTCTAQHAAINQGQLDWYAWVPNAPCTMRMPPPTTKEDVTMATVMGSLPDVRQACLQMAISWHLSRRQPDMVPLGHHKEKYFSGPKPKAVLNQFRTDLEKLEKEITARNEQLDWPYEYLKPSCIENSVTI
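Hydroperoxide product was detected by ferrous iron/xylenol orange as the 573 to 405 nm absorbance ratio. Arachidonic acid at 40 uM (final) was turned over for 30 min at room temperature by 150 nM human 12hLO, pH 7.0 Hepes buffer, after 15 min compound preincubation.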
KB-V1 cytotox: KB-V1 MDR subline cytotoxicity. Potency, µM (highest dose often 46.1 µM), actives largely listed as cytotoxic. KB-V1 MDR cells viability, CellTiter-Glo, 72 h. 400,000 tested, 3.4% active; note: % is set by controls: 0 for no effect and ±100 for the full control effect; nearly all actives have a fitted effect of over 60% in size
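Potencies derive from concentration-effect curves fitted to normalized luminescence (CellTiter-Glo) of KB-V1 cells treated for 72 h at 37 degrees C in phenol-red-free DMEM containing 10% FBS.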
SW480 rerep: inducers of DNA re-replication in SW480 colon cancer cells; AID 624297; SW480 DNA re-replication, Hoechst DNA content imaging, 48 h; 340,000 tested, 1.8% active; Potency, µM (series often up to 46.1 µM), for the others: at the highest dose re-replication activation, most hits filed as activators; note: % of control where 0% means no effect; nearly all actives have a fitted effect of over 55% in size
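Image-based DNA-content assay: after two days of treatment, nuclei were labelled with the DNA dye Hoechst and imaged, and hits were compounds raising the count of nuclei showing high fluorescence intensity.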
MCF10A rereplic: DNA re-replication induction in MCF 10a cells; MCF 10A DNA re-replication, Hoechst nuclear intensity, 48 h; AID 624296; Potency, µM (series often up to 46.1 µM), without a hit: top-dose activity, positive = re-replication, actives largely listed as activators; 350,000 tested, 2.9% active; note: % of control where 0% means no effect; nearly all actives have a fitted effect of over 50% in size
KB-3-1 tox: KB-3-1 parental cell cytotoxicity. KB-3-1 viability, CellTiter-Glo ATP luminescence, 72 h. Potency, µM (titrated, usually from 46.1 µM), hits mostly cytotoxic. 400,000 tested, 1.4% active; note: % is set by controls: 0 for no effect and ±100 for the full control effect; nearly all actives have a fitted effect of over 60% in size
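72 h, 37 °C compound treatment of KB-3-1 parental cells; CellTiter-Glo added, 10 min, luminescence read. Data corrected against DMSO-only plates and normalized before curve fitting.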
* = called active by the depositor; [ ] = remark or other dose. Unless noted, calls come from the whole dose curve; as a rule, active = well fitted curve in the direction sought with a large enough effect; inconclusive = small, poorly fitted or top-dose-only effect, or another doubt; inactive = no such curve, though single readings can be large; an effect the other way counts as inactive or inconclusive. Potency is the fitted concentration of half-maximal effect.

Cc1ccc(C(=O)/C=C/c2cn(CC(O)CN3CCOCC3)c3ccccc23)cc1 (configuration not stated) was read as PINK1 expr mod 0%, ALOX12 inh inconclusive, KB-V1 cytotox inactive, SW480 rerep 21µM*, MCF10A rereplic 13µM* and KB-3-1 tox inconclusive.
Screening COc1ccc(NC(=O)N(Cc2nnc3n2CCCCC3)c2ccc(C)cc2C)cc1 returned ALOX12 inh 9%.
Screening COc1cc(/C=N/N=C(/N)c2nonc2N)cc(Br)c1OCc1ccccc1C returned PINK1 expr mod 5%, ALOX12 inh 60%, KB-V1 cytotox inactive, SW480 rerep 1%, MCF10A rereplic 13µM* and KB-3-1 tox inactive.
Screening COc1ccc(CNC(=O)c2cc3ccccc3o2)cc1OC returned PINK1 expr mod 1%, ALOX12 inh 28%, KB-V1 cytotox 8.2µM*, SW480 rerep 13%, MCF10A rereplic -1% and KB-3-1 tox inactive.
`CC(=O)c1c(C)[nH]c(C(=O)NCCc2cccc(C)c2)c1C` gave PINK1 expr mod 1%, ALOX12 inh 0%[57.4 µM], KB-V1 cytotox inactive, SW480 rerep -44%, MCF10A rereplic 4% and KB-3-1 tox inactive.
O=S(=O)(NC[C@H]1O[C@@H](CO)[C@@H](O)[C@H]1N1CCN(c2ccccc2)CC1)c1ccc(F)cc1 was read as ALOX12 inh 22µM*.
For CCOc1c(Cl)cc(CNc2ccc(N3CCCC3)cc2)cc1OC the results were PINK1 expr mod 2%, ALOX12 inh 37%, KB-V1 cytotox inactive, SW480 rerep 10µM*, MCF10A rereplic inconclusive and KB-3-1 tox inconclusive.
For C#CCOCCOCCOCCNc1nc(N2CCN(C(=O)[C@H](CCCCN)n3cc(CC(C)O)nn3)CC2)nc(N2CCN(C(=O)[C@H](CCCCN)n3cc(CC(C)O)nn3)CC2)n1 (some centres not stated) the results were PINK1 expr mod 1%, ALOX12 inh 13µM*, KB-V1 cytotox inconclusive, SW480 rerep 0%[9.22 µM], MCF10A rereplic inconclusive and KB-3-1 tox inactive.
For COc1ccc(-c2noc(CN3CCCC(C(=O)Nc4ccccc4)C3)n2)cc1OC (configuration not stated) the results were ALOX12 inh -27%.
Cc1ccc(C(C2C(=O)CC(C)(C)CC2=O)C2C(=O)CC(C)(C)CC2=O)s1 was read as PINK1 expr mod 2%, KB-V1 cytotox inactive, SW480 rerep 0%, MCF10A rereplic 18µM* and KB-3-1 tox inactive.
Cc1cc(NC(=O)c2cccc(S(=O)(=O)N(C)C)c2)n(-c2ccccn2)n1 was read as PINK1 expr mod 5%, ALOX12 inh 4%, KB-V1 cytotox 9.2µM*, SW480 rerep 20%, MCF10A rereplic inconclusive and KB-3-1 tox inactive.
For Cc1ccc(S(=O)(=O)c2cc3c(=O)n4ccccc4nc3n(Cc3ccco3)c2=N)cc1C the results were PINK1 expr mod 7%, ALOX12 inh 0%, KB-V1 cytotox inactive, SW480 rerep inconclusive, MCF10A rereplic inconclusive and KB-3-1 tox inactive.
`Cc1ccnc(NC(=S)NC(=O)c2cncc(Br)c2)c1` gave PINK1 expr mod 1%, ALOX12 inh -16%, KB-V1 cytotox inactive, SW480 rerep -5%, MCF10A rereplic -1% and KB-3-1 tox inactive.
`CN(Cc1ccc(C(=O)NC2CC2)cc1)c1nc2ccccc2o1` gave ALOX12 inh -38%.
Screening C=CCNc1nc(-c2cc3ccccc3o2)cs1 returned PINK1 expr mod inconclusive, ALOX12 inh 50µM*, KB-V1 cytotox inconclusive, SW480 rerep 73%, MCF10A rereplic 5% and KB-3-1 tox inactive.
`Cc1occc1C(=O)N1CCN(c2ccc(Cl)c(Cl)c2)CC1` gave PINK1 expr mod 0%[38.3 µM], ALOX12 inh inconclusive, KB-V1 cytotox 23µM*, SW480 rerep 8%, MCF10A rereplic -5% and KB-3-1 tox inactive.
`COc1cccc2[nH]c(C(=O)NCCCc3nnc4ccccn34)cc12` gave ALOX12 inh 22%.
Screening CCOc1ccc(NC(=O)CSc2nc3ccccc3c(=O)n2CCn2cc(Cl)cn2)cc1 returned ALOX12 inh -11%.
For C/C(=N\NC(=O)c1nnn(-c2nonc2N)c1CN1CCCCC1)c1ccccc1O the results were PINK1 expr mod 0%, ALOX12 inh 1%, KB-V1 cytotox inactive, SW480 rerep 15µM*, MCF10A rereplic 13% and KB-3-1 tox inconclusive.
Cc1ccc(C(=O)N2CCN(c3ccc(C(F)(F)F)cn3)CC2)cc1 was read as PINK1 expr mod 0%, ALOX12 inh 2%, KB-V1 cytotox inactive, SW480 rerep -6%, MCF10A rereplic 1% and KB-3-1 tox inactive.
Screening C=CCOC(=O)C1=C(C)NC(SCC(=O)Nc2ccc(C)c(Cl)c2)=C(C#N)C1c1ccco1 (configuration not stated) returned PINK1 expr mod 9%, ALOX12 inh inconclusive, KB-V1 cytotox inactive, SW480 rerep 11µM*, MCF10A rereplic 11µM* and KB-3-1 tox inactive.
Screening CCN1CCCC1CNC(=O)CCC1CCN(Cc2cn(CC)c3ccccc23)CC1 (configuration not stated) returned ALOX12 inh -1%.
For COc1cc(NC(=O)Cn2cc(C#N)c3ccccc32)cc(OC)c1OC the results were ALOX12 inh 29%.
Screening O=C(Nc1cccc(-c2nc3ccccc3o2)c1)c1ccc([N+](=O)[O-])cc1 returned ALOX12 inh 0%.
Screening Cc1ccc(C)c(C(=O)NC(C)CCc2ccccc2)c1 (configuration not stated) returned PINK1 expr mod 0%, ALOX12 inh inconclusive, KB-V1 cytotox inactive, SW480 rerep 11%, MCF10A rereplic 2% and KB-3-1 tox inactive.
`CC(C)(C)C(=O)N1CCCC2(COc3ccccc3[S+](=O)([O-])N2)C1` (configuration not stated) gave ALOX12 inh 5%[6.33 µM].
O=C(Nc1ccn(CCCN2CCN(Cc3cccc4ccccc34)CC2)c(=O)n1)OCc1ccccc1 was read as PINK1 expr mod 1%, ALOX12 inh inconclusive, KB-V1 cytotox 18µM* and KB-3-1 tox inconclusive.
For O=C(CCc1ccccc1)NC(NC(=S)Nc1ccc(Cl)cc1)C(Cl)(Cl)Cl (configuration not stated) the results were PINK1 expr mod 13%, ALOX12 inh -30%, KB-V1 cytotox inactive, SW480 rerep inconclusive, MCF10A rereplic 7% and KB-3-1 tox 18µM*.
`CC1(C(=O)Nc2ccc(Cl)cc2)Cc2c(-c3ccc4c(c3)OCO4)ccnc2O1` (configuration not stated) gave PINK1 expr mod 7%, ALOX12 inh -4%, KB-V1 cytotox inconclusive and KB-3-1 tox inconclusive.
COc1c2ccoc2cc2oc(=O)ccc12 was read as PINK1 expr mod -1%, ALOX12 inh -1%, KB-V1 cytotox 26µM*, SW480 rerep -1%, MCF10A rereplic -3% and KB-3-1 tox inactive.
